Source: PubChem
Rows were chosen to be rich in hits. Some 2.4% of all compounds tested hit in one or more screens of this group.
Pol kappa inh-1 – qHTS for Inhibitors of Polymerase Kappa | DNA polymerase kappa (Homo sapiens), Q9UBT6 | purified Pol kappa, fluorescent DNA synthesis assay, 10 min | Potency, µM (titrated, usually from 107 µM), without a hit: at the top dose activity, negative = inhibition, usual class: inhibitors | hit rate 0.53% among 400,000 | AID 588579, 2011; note: % is set by controls: 0 for no effect and ±100 for the full control effect
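Here, compound and 10 nM enzyme are combined for 15 min at room temperature; adding 50 nM substrate (final) starts DNA synthesis, tracked by fluorescence at 0 and 10 min against buffer-only wells.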
Pol eta inh-1 – qHTS for Inhibitors of Polymerase Eta; DNA polymerase eta (Homo sapiens), Q9Y253; Potency, µM (doses to about 114 µM), without a hit: at the highest dose activity change, negative = inhibition, hits mostly inhibitors; hit rate 1.2% among 390,000; recombinant Pol eta, fluorescent DNA replication assay; AID 588591, 2011; note: % is set by controls: 0 for no effect and ±100 for the full control effect
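Pol eta (10 nM) was preincubated with compounds for 15 min at room temperature, after which fluorescent replication substrate (50 nM final) was added to start the reaction. Fluorescence was read kinetically at 0 and 10 min.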
POLI inh – qHTS for Inhibitors of Polymerase Iota. Potency, µM (highest dose often 115 µM), for the others: at the top dose activity, negative = inhibition, most hits filed as inhibitors. hit rate 1% among 390,000. DNA polymerase iota (Homo sapiens), Q9UNA4. Pol iota fluorescent replication assay, 10 min
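Pol iota at 10 nM preincubated 15 min with compounds at room temperature; reaction started with fluorescent substrate, 50 nM final. Fluorescence read kinetically at 0 and 10 min; buffer-only wells as negative control.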
TDP1 inh – qHTS Assay for Inhibitors of Tyrosyl-DNA Phosphodiesterase (TDP1); Potency, µM (top dose mostly 130 µM), inactives show top-dose activity change, negative = inhibition, most hits filed as inhibitors; hit rate 0.28% among 350,000; AID 485290, 2010; recombinant TDP1, AlphaScreen DNA substrate cleavage; note: % is set by controls: 0 for no effect and ±100 for the full control effect; nearly all actives have a fitted effect of over 40% in size
Target sequence (Q9NUW8 whole entry, looked up): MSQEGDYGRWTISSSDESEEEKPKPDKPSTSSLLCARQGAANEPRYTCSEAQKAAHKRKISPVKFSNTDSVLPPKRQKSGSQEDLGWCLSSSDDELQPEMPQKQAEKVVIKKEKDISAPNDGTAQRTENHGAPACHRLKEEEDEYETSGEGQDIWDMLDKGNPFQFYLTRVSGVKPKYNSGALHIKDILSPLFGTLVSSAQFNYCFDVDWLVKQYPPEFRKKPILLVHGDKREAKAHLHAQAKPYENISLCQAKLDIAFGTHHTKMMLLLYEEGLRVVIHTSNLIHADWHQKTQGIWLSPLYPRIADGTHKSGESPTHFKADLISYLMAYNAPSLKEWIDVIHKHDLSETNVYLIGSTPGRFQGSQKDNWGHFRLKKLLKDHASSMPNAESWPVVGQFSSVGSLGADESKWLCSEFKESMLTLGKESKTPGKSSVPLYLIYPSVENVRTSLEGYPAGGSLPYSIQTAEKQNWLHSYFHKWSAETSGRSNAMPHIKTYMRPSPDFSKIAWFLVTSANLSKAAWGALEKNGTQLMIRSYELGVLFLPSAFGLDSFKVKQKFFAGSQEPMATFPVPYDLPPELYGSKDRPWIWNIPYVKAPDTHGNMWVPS
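Recombinant human Tdp1 (E. coli-expressed, 1 nM final) preincubated with compounds 15 min at room temperature, then 5'-biotin/3'-phosphotyrosine-FITC DNA substrate (15 nM final) added for 5 min. AlphaScreen beads (10 ug/ml final) added 10 min; cleavage lowers signal.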
Pol beta inh – qHTS Assay for Inhibitors of DNA Polymerase Beta; Potency, µM (top dose mostly 114 µM), for inactives: at the highest dose activity change, negative = inhibition, hits mostly inhibitors; hit rate 1.3% among 340,000; AID 485314, 2010; P06746; Pol beta primer extension/strand displacement, fluorescence kinetic; note: % is set by controls: 0 for no effect and ±100 for the full control effect
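Reaction started by 50 nM substrate onto compound-treated Pol beta (10 nM, 15 min preincubation, room temperature); plates read at 0 min and 10 min. Normalized concentration-effect data fitted by four-parameter Hill equation.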
FEN1 inh-1 – qHTS Assay for the Inhibitors of Human Flap endonuclease 1 (FEN1); P39748; Recombinant FEN1 flap cleavage, fluorescence, 15 min; Potency, µM (highest dose often 114 µM), inactives show top-dose activity change, negative = inhibition, most hits filed as inhibitors; hit rate 0.35% among 390,000; AID 588795, 2011; note: % is set by controls: 0 for no effect and ±100 for the full control effect; nearly all actives have a fitted effect of over 65% in size
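Enzyme 10 nM, 15 min RT preincubation with compound; start with substrate 50 nM final; reads at 0 and 15 min; qHTS titration, four-parameter Hill fit.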
Pol kappa inh-2 – qHTS for Inhibitors of Polymerase Kappa: Confirmatory Assay for Cherry-picked Compounds; shares compounds with Pol eta inh-1; purified Pol-kappa, fluorescent strand-displacement substrate; Potency, µM, usual class: inhibitors; hit rate 76% among 920; AID 720501, 2013
Pol eta inh-2 – qHTS for Inhibitors of Polymerase Eta: Confirmatory Assay for Cherry-picked Compounds. shares compounds with Pol eta inh-1. Pol eta primer extension, TAMRA/BHQ fluorescence, 10 min. Potency, µM, actives largely listed as inhibitors. hit rate 64% among 2,600. AID 720502, 2013
FEN1 inh-2 – qHTS Assay for the Inhibitors of FEN1: Confirmatory Assay for Cherry-picked Compounds; Potency, µM, actives largely listed as inhibitors; hit rate 79% among 880; AID 720498, 2013; shares compounds with FEN1 inh-1; FEN1 flap cleavage, TAMRA/BHQ2 fluorogenic DNA substrate; note: nearly all actives have a fitted effect of over 60% in size
Starred values were filed as active, the others as inactive; [ ] = another dose, or the depositor's remark. Calls come from the whole dose curve; as a rule, active = well fitted curve in the direction sought with a large enough effect; inconclusive = small, poorly fitted or top-dose-only effect, or another doubt; inactive = no such curve, though single readings can be large; an effect the other way counts as inactive or inconclusive. Potency is the fitted concentration of half-maximal effect.

Screening COc1ccc(NC(=O)Cn2c(=O)n(-c3cccc(C)c3)c(=O)c3c2c2cc(C)ccc2n3C)cc1Cl returned Pol kappa inh-1 -11%, Pol eta inh-1 -6%, POLI inh 0%, TDP1 inh 3%, Pol beta inh 23% and FEN1 inh-1 16%.
Screening NCCNc1ncnc2ccc(-c3ccc4c(c3)OCO4)cc12 returned FEN1 inh-2 27*.
Screening O=C(NNC(=O)c1cc(O)c(O)c(O)c1)NC1CCCCC1 returned Pol kappa inh-1 -5%, Pol eta inh-1 -10%, POLI inh inconclusive, TDP1 inh -14%, Pol beta inh 33%, FEN1 inh-1 28µM* and FEN1 inh-2 inconclusive.
`O/N=C1/CCc2cccc3cccc1c23` gave Pol kappa inh-1 -9%, Pol eta inh-1 -1%, POLI inh -14%, TDP1 inh 1%, Pol beta inh -2% and FEN1 inh-1 -21%.
For CN1C(=O)c2ccccc2NC(=O)[C@]12O[C@@H]2c1cccc(O)c1 the results were Pol kappa inh-1 40µM*, Pol eta inh-1 11µM*, POLI inh inconclusive, Pol beta inh 45µM*, FEN1 inh-1 2% and Pol eta inh-2 38*.
Screening COc1cc(/C=C(\C#N)c2nc3ccc(C)cc3[nH]2)ccc1OCc1ccc(C)cc1 returned Pol kappa inh-1 inconclusive, Pol eta inh-1 inconclusive, POLI inh inconclusive, TDP1 inh 4%[12.3 µM], Pol beta inh inconclusive, FEN1 inh-1 inconclusive and Pol kappa inh-2 inconclusive.
`O=C1C=C(c2cccc3c2sc2ccccc23)C[C@@H](c2ccc(F)cc2)C1` gave Pol kappa inh-1 3%, Pol eta inh-1 -10%, POLI inh -1%, TDP1 inh 2% and FEN1 inh-1 -1%.
`CS(=O)(=O)N1N=C(c2ccco2)CC1c1ccccc1` (stereo not given) gave Pol kappa inh-1 11%, Pol eta inh-1 -22%, POLI inh 18%, TDP1 inh 0%, Pol beta inh -3% and FEN1 inh-1 0%.
Screening CCC1C/C(=C/c2ccco2)C(=O)/C(=C/c2ccco2)C1 (stereo not given) returned TDP1 inh 5% and Pol beta inh inconclusive.
For O=C(COC(=O)c1ccc([N+](=O)[O-])s1)NCc1ccc(F)cc1 the results were Pol kappa inh-1 -27%, Pol eta inh-1 79µM*, POLI inh inconclusive, TDP1 inh 3%, Pol beta inh inconclusive, FEN1 inh-1 -10%, Pol eta inh-2 inconclusive and FEN1 inh-2 6.7*.
Screening CC(=O)Oc1cc(C(=O)OCC(=O)N2CCc3ccccc3C2)cc(OC(C)=O)c1OC(C)=O returned Pol kappa inh-1 40µM*, Pol eta inh-1 7.1µM*, POLI inh inconclusive, FEN1 inh-1 25µM*, Pol kappa inh-2 17*, Pol eta inh-2 inconclusive and FEN1 inh-2 24*.
Screening CCOCCn1c(=O)c2c(nc3n2CCN3c2ccc(C)cc2)n(C)c1=O returned Pol kappa inh-1 -12%, Pol eta inh-1 -19%, POLI inh 9% and FEN1 inh-1 0%.
For O=C(COc1ccccc1)N/N=C/c1sc(=O)n(Cc2cccc(C(=O)O)c2)c1Cl the results were Pol kappa inh-1 -38%, Pol eta inh-1 22µM*, POLI inh inconclusive, TDP1 inh -10%, Pol beta inh -12%, FEN1 inh-1 -5% and Pol eta inh-2 34*.
`C=CCN1C(=O)N/C(=C/c2ccccc2OCC(=O)Nc2ccc(F)cc2)C1=O` gave Pol kappa inh-1 -10%, Pol eta inh-1 -12%, POLI inh inconclusive, TDP1 inh 5%, Pol beta inh 0% and FEN1 inh-1 14%.
For COc1ccc(-n2nc(C(=O)Nc3cc(C)c(Cl)cc3OC)c3c4ccccc4n(C)c3c2=O)cc1 the results were Pol kappa inh-1 -22%, POLI inh 16%, TDP1 inh 2%, Pol beta inh 1% and FEN1 inh-1 4%.
For O=C(N/N=C/c1cc(Br)c(O)c(Br)c1)c1cc2c(ccc3ccccc32)o1 the results were Pol kappa inh-1 20µM*, Pol eta inh-1 18µM*, POLI inh inconclusive, TDP1 inh -20%, Pol beta inh inconclusive, FEN1 inh-1 56µM*, Pol eta inh-2 85* and FEN1 inh-2 43*.
C[N+]1(CC(=O)c2ccc3c(c2)CCCC3)CCOCC1 was read as Pol kappa inh-1 6%, POLI inh 35% and FEN1 inh-1 -21%.
For CC(=O)N(\C=C/C=C/C=C1\Sc2ccccc2C1=O)c1ccccc1 the results were Pol kappa inh-1 25µM*, Pol eta inh-1 79µM*, POLI inh inconclusive, TDP1 inh 2%, Pol beta inh 20µM*, FEN1 inh-1 inconclusive, Pol kappa inh-2 75*, Pol eta inh-2 inconclusive and FEN1 inh-2 inconclusive.
Screening O=c1[nH]c2ccc(S(=O)(=O)N3CCN(S(=O)(=O)c4c(F)cccc4F)CC3)cc2[nH]c1=O returned TDP1 inh 45µM*, Pol kappa inh-2 53* and FEN1 inh-2 inconclusive.
Screening Cc1ccc(Cn2c(C)c(CNCCCc3ccccc3)c(C(=O)O)c2C)cc1 returned Pol kappa inh-1 0%, Pol eta inh-1 -20%, POLI inh 29%, TDP1 inh 8%, Pol beta inh 3% and FEN1 inh-1 -3%.
Nc1ccc(Br)c2cccnc12 was read as Pol kappa inh-1 2%, Pol eta inh-1 inconclusive, POLI inh inconclusive, TDP1 inh 5%, Pol beta inh 20%, FEN1 inh-1 inconclusive, Pol eta inh-2 inconclusive and FEN1 inh-2 67*.
`CN1CCN(C(=O)c2ccc3c(c2)N(Cc2c(F)cccc2Cl)C(=O)c2ccccc2S3)CC1` gave Pol kappa inh-1 -17%, Pol eta inh-1 -9%, POLI inh 16%, TDP1 inh 5%, Pol beta inh -13% and FEN1 inh-1 4%.
